Where “and” joins values, the source holds several entries; their conditions need not be identical. Identical values can stand only once. The panel holds about 83,000 compounds, 20% with a hit somewhere; the sample as a whole holds those more often.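 Values shown are percent growth following 48 h exposure of cells in 96-well plates to a single concentration of compound; below 10 was considered active.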 Calls of active or inactive are those of the source.
Test system: M14 melanoma
Test: NCI-60 one-dose screen, 48 h (100 = growth as untreated, 0 = no growth, -100 = all killed)
Conditions: 10 µM unless noted
Procedure: Growth inhibition of the M14 human tumor cell line is measured as a screen for anti-cancer activity. Cells are grown in 96 well plates and exposed to the test compound for 48 hours. Compounds are tested at a single concentration, which is 10^-5 M for most compounds. The reported endpoint is percent growth (GI% or GIPRCNT), where numbers from 0 - 100% represent growth inhibition, and numbers from -100% - 0 represent cell death. For example, a value of 40 represents 60% growth inhibition. A value of 0 means no net growth occurred over the course of the experiment. A value of -40 indicates 40% of cells at the beginning of the experiment died by the end of the experiment. A value of -100 means all cells are dead at the end of the experiment.
NCI-60 Human Tumor Cell Lines Screen was performed using the standard one-dose NCI protocol, which is described in more detail at https://dtp.cancer.gov/discovery_development/nci-60/default.htm.
Compounds with GIPRCNT values below 10 were considered active. Activity score was based on GIPRCNT using the following formula: […]
Score is 0 for GIPRCNT values of 100 or above, 50 for GIPRCNT values of 0, and 100 for GIPRCNT values of -100.

SMILES | growth
CCCCCCCCc1ccc(C(=O)Nc2ccc(C)c(OP(=O)(O)O)c2)cc1 | 106% (inactive)
CCOc1ccccc1[C@H]1C(C(=O)c2ccc(Cl)cc2)C2(N[C@@H]1c1ccccc1)C(=O)Nc1ccccc12 (stereo not given in full) | 15.2% (inactive)
N#CCc1nnc(NC(=O)c2ccc(-n3c(=O)[nH]c4ccccc4c3=O)cc2)s1 | 108% (inactive)
CCc1ccccc1-c1nc(CN[C@@H]2C[C@@H]3C[C@H]([C@H]2C)C3(C)C)c(C)o1 | -83.5% (active)
COc1ccc(N=Nc2c(N)nn3c(-c4ccc5c(c4)C=S=C5)ccnc23)cc1 | 58.9% (inactive)
O=C(CSc1nc2c(c(=O)[nH]1)CCCC2)Nc1ccccc1C(=O)O | 108% (inactive)
COC(=O)c1cc(C(C)=O)n2c3ccccc3c3ccccc3c12 | 72.1% (inactive)
CCCn1c(NC(=O)c2cccc(C(N)=O)c2)nc2ccc(CN3CCCCC3)cc21 | -6.41% (active)
Oc1ccc(Cl)c(Nc2ncnc3c2cnn3CC(Cl)c2ccc(Br)cc2)c1 (stereo not given) | 65.4% (inactive)
CCCn1c(NC(=O)c2cccc(C(N)=O)c2)nc2cc(CN3CCCCC3)ccc21 | 13.8% (inactive)
Nc1cc2ccccc2c(=O)n1NC(=O)c1ccccc1 | 100% (inactive)
O=C(N/N=C/c1c[nH]c2ccccc12)Nc1ccccc1Cl | 10.9% (inactive)
CN(CCSSCCN1CCOCC1)C(=O)Oc1cc2c(c3ccccc13)[C@H](CCl)CN2C(=O)c1cc2cc(OCCCN3CCC3)ccc2[nH]1 | -72.5% (active)
O=C1Nc2ccccc2/C1=C/C(=O)c1cc2ccccc2oc1=O | 101% (inactive)
Cn1cc(-c2cc(N)n3nc(-c4c[nH]c5ccccc45)cc3n2)c2cc(F)ccc21 | -0.365% (active)
CN1CCN(C(=O)Oc2cc3c(c4ccccc24)[C@H](CCl)CN3C(=O)c2cc3cc(OCCCN4CCC4)ccc3[nH]2)[C@@H]2CSSC[C@H]21 | -74.7% (active)
COC(=O)c1cccc(Oc2ccc(NC(=O)Nc3cc(C(F)(F)F)ccc3F)cc2)c1 | 84.9% (inactive)
O=C(NN1C(=O)/C(=C/C=C/c2ccc([N+](=O)[O-])o2)SC1=S)c1ccncc1 | -67.9% (active)
O=C(CSc1nc2ccccc2c(=O)[nH]1)Nc1ccccc1C(=O)O | 105% (inactive)
O=C(N/N=C/c1ccc(-c2cccc([N+](=O)[O-])c2)s1)c1[nH]c2ccc(Br)cc2c1-c1ccccc1 | 75.2% (inactive)

SMILES | growth
CN(C)c1nc(NCCNS(=O)(=O)c2ccc(C(=O)/C=C/c3ccc(F)cc3)cc2)nc(N2CCOCC2)n1 | 12.7% (inactive)
O=C(CCl)Nc1ccc(C(=O)/C=C/c2cc3ccccc3nc2Cl)cc1 | -62.3% (active) and 42.9% (inactive)
COc1ccc(N=Nc2c(N)nn3c(N)c(C#N)c(-c4ccccc4)nc23)cc1 | 74.2% (inactive)
CCCSc1nnc(-c2sc3nc4ccccc4n3c2C)o1 | 106% (inactive)
COc1ccc(N=Nc2c(N)nn3c(-c4ccc(OC)c(OC)c4)ccnc23)cc1 | 62.5% (inactive)
CS(=O)(=O)Nc1cncc(-c2ccc3ncnc(NCc4ccccc4)c3c2)c1 | 49% (inactive)
C=CC(=O)Nc1ccc(C(=O)/C=C/c2ccc(N(C)C)cc2)c(O)c1 | -5.06% (active)
C#CCN(C)CCCOc1ccc(N(C)C(=O)c2cc(C(C)C)c(O)cc2O)cc1Cl | 0.868% (active)
O=Cc1cncc(-c2ccc3ncnc(N4CCc5cc(F)c(Cl)cc54)c3c2)c1 | 48.6% (inactive)
CCN1C(=O)N(CC)C2NNC(Sc3c(C(=O)O)c4ccccc4n(CC(C)C)c3=O)=NC21 (stereo not given) | 22.4% (inactive)
Oc1ccc(F)c(Nc2nc(SCCN3CCOCC3)nc3c2cnn3CC(Cl)c2ccc(Br)cc2)c1 (stereo not given) | 18.8% (inactive)
CC(=O)Nc1cccc(-n2c(COc3ccc(Br)cc3)nc3ccccc32)c1 | 109% (inactive) and 108% (inactive)
O=C1C=CC(=CC=C2N(Cc3ccc4ccccc4c3)c3ccccc3N2Cc2ccc3ccccc3c2)C=C1 | 20.8% (inactive) and 29.8% (inactive)
COc1ccc(-c2cc(C)nc3[nH]c(=O)sc23)cc1 | 98.5% (inactive)
Cn1cc(-c2cc(N)n3nc(-c4c[nH]c5ccccc45)cc3n2)c2ccccc21 | -81.5% (active)
C/C(=N\Nc1ccc(C(=O)O)cc1)c1cnn(-c2cc(=O)[nH]c3ccc(C)cc23)c1C | 96.3% (inactive)
CC(C)(C)C(=O)C1CC(C#N)=C2C=Cc3c(ccc4ccccc34)N21 (stereo not given) | 105% (inactive)
COc1ccc(N=Nc2c(N)nn3c(N)c(C#N)c(-c4ccc(C)cc4)nc23)cc1 | 61.6% (inactive)
S=C(Nc1ccc(OCc2nc3ccc(Cl)cc3[nH]2)cc1)NC1CCCCC1 | -37.2% (active)
N#CC1=C(c2cccs2)Nc2c(c(-c3ccccc3)nn2-c2ccccc2)C12C(=O)Nc1ccc(Cl)cc12 (stereo not given) | 16.5% (inactive)

Reference: PubChem BioAssay (NCI)
